Our source for the composite z-score and z-score values is PubChem BioAssay.

The nature of assay [1]: binders of probe aFSTL3 on microarray, primary screen, stem cell growth factor project, biochemical, small-molecule microarray, fluorescence 635/667 (AID 1064).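 Note: measures binding of the biotinylated anti-FSTL3 antibody to printed compounds.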 Particulars: higher = more signal.
Assay [2] in a line: binders from COS7 lysate, DM2A8 probe, primary screen, torsin A project, cell lysate, small-molecule microarray, fluorescence 635/667 (AID 1065). The conditions noted are these: higher = more signal, COS7 lysate expressing mutant human TOR1A.
Assay [3] can be described thus: binders of probe aFGF2 on microarray, primary screen, stem cell growth factor project, biochemical, small-molecule microarray, fluorescence 635/667 (AID 1067).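 Note: measures binding of biotinylated aFGF2 protein to printed compounds on slides; z-score merges feature fluorescence and signal-to-noise across triplicate slides.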 Particulars: higher = more signal.
Assay [4] in a line: binders of probe aFGF10 on microarray, primary screen, stem cell growth factor project, biochemical, small-molecule microarray, fluorescence 635/667 (AID 1071).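 Note: score merges 667 nm spot intensity and signal to noise from triplicate slides.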 The conditions noted are these: higher = more signal.
In assay [5] the target is Neurogenic locus notch homolog protein 2 (Homo sapiens) (UniProt Q04721). Put plainly: Notch2 binders on small-molecule microarrays, primary screen, biochemical, small-molecule microarray, 635 nm fluorescence, stem cell growth factors (AID 1073). The conditions noted are these: Notch2 binding, higher = more signal.
The target in assay [6] is Pro-neuregulin-1, membrane-bound isoform (Homo sapiens) (UniProt Q02297). The assay can be described thus: NRG1 binders on small-molecule microarrays, primary screen, psychiatric disease protein project, biochemical, small-molecule microarray, fluorescence 635/667 (AID 1075).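 Note: score combines 667 nm spot fluorescence with signal to noise.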 Particulars: NRG1 binding, 635 nm fluorescence, higher = more signal.
The test system of assay [7] is Neuregulin-1 EGF-like domain. The assay can be described thus: binders of neuregulin-1 EGF-like domain, primary screen, biochemical, small-molecule microarray, 635 nm fluorescence (AID 1081).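 Note: binding of the protein to compounds printed on small-molecule microarray slides.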 The conditions noted are these: small-molecule microarray binding, higher = more signal.
Assay [8] is described as follows: FRG1 promoter luciferase signal modulators, primary screen, FRG1 inhibition for FSHD, cell-based, C2C12 myotubes, firefly/Renilla luciferase, luminescence (AID 1084). Particulars: higher = more signal, called active from +8 up or from −8 down.
The nature of assay [9]: binders of probe aFST on microarray, primary screen, stem cell growth factor project, biochemical, small-molecule microarray, fluorescence 635/667 (AID 1086).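 Note: score merges 667 nm fluorescence with signal-to-noise of each printed compound spot.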 Particulars: higher = more signal.
A short description of assay [10]: binders of probe aHhip on microarray, primary screen, stem cell growth factor project, biochemical, small-molecule microarray, fluorescence 635/667 (AID 1087).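 Note: score merges spot fluorescence at 667nm with spot signal to noise ratio.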 The conditions noted are these: higher = more signal.
Assay [11] deals with PRMT1 (protein arginine N-methyltransferase 1). The assay can be described thus: PRMT1 binders on small-molecule microarrays, primary screen, biochemical, small-molecule microarray, 635 nm fluorescence (AID 1088).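 Note: binding of Prmt1 protein to compounds spotted on small-molecule microarray slides.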 The conditions noted are these: small-molecule microarray binding, higher = more signal.
The nature of assay [12]: yeast growth modulation, basal conditions, primary screen, YJM789 clinical isolate, OD600, 24 h (AID 1089).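 Note: growth of clinical yeast isolate S. cerevisiae YJM 789 seeded 1000 cells per well; test concentration not given here.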 Particulars: S. cerevisiae YJM789 growth, higher = more signal, called active from +8 up or from −8 down.
Assay [13] can be described thus: fission yeast growth modulation, primary screen, strain 972, OD600, 24 h, no modulator (AID 1090).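 Note: basal condition with compound alone and no growth modifier present; test concentration not given here.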 Particulars: S. pombe 972 growth, higher = more signal, called active from +8 up or from −8 down.
The nature of assay [14]: S. cerevisiae growth modulation with rapamycin, primary screen, strain BY4716, OD600, 96 h (AID 1091). Note: test concentration not given here. Particulars: higher = more signal, called active from +8 up or from −8 down.
The target of assay [15] is Torsin-1A-interacting protein 2 (Homo sapiens) (UniProt Q8NFQ8). Put plainly: LULL1 binders on small-molecule microarray, primary screen, cell lysate, human LULL1 lysate, 635/667 nm fluorescence (AID 1092).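 Note: probe is lysate of COS7 cells overexpressing human LULL1; score merges per-feature 667 nm fluorescence with signal-to-noise.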 Particulars: hLULL1 lysate binding, 635 nm fluorescence, higher = more signal.
Assay [16] is described as follows: E. coli growth modulation, two-sided OD650, primary screen, E. coli filamentation project, strain DRC41, 24 h (AID 1093).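 Note: MC1000 strain lacking acrAB efflux and sulA so SOS filamentation is blocked; test concentration not given here.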 Particulars: OD650, 24 h, higher = more signal, called active from +8 up or from −8 down.
Assay [17] can be described thus: small-molecule microarray binders of probe aLefty2, primary screen, biochemical, biotinylated probe, 635/667 nm fluorescence (AID 1094).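 Note: score merges spot fluorescence near 667 nm with spot signal-to-noise ratio.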 Particulars: higher = more signal.
Assay [18] concerns Noggin (protein binding on small-molecule microarray). Put plainly: Noggin binders on small-molecule microarray, primary screen, biochemical, 635/667 nm fluorescence (AID 1095).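 Note: score merges 667 nm feature fluorescence with signal to noise over triplicate slides.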 Particulars: 635 nm fluorescence, higher = more signal.
The target of assay [19] is Neurogenic locus notch homolog protein 3 (Homo sapiens) (UniProt Q9UM47). Put plainly: NOTCH3 binders on small-molecule microarray, primary screen, biochemical, 635/667 nm fluorescence (AID 1096). Particulars: NOTCH3 binding, 635 nm fluorescence, higher = more signal.
The nature of assay [20]: small-molecule microarray binders of probe aEGFR, primary screen, biochemical, biotinylated probe, 635/667 nm fluorescence (AID 1097).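 Note: probe is a biotinylated anti-EGFR antibody binding compounds printed on slides; score combines fluorescence near 667 nm and signal to noise of each spot.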 Particulars: higher = more signal.

Calls of active or inactive are those of the source.

Neurogenic locus notch homolog protein 2 (Homo sapiens), sequence (Q04721 whole entry, looked up, canonical isoform): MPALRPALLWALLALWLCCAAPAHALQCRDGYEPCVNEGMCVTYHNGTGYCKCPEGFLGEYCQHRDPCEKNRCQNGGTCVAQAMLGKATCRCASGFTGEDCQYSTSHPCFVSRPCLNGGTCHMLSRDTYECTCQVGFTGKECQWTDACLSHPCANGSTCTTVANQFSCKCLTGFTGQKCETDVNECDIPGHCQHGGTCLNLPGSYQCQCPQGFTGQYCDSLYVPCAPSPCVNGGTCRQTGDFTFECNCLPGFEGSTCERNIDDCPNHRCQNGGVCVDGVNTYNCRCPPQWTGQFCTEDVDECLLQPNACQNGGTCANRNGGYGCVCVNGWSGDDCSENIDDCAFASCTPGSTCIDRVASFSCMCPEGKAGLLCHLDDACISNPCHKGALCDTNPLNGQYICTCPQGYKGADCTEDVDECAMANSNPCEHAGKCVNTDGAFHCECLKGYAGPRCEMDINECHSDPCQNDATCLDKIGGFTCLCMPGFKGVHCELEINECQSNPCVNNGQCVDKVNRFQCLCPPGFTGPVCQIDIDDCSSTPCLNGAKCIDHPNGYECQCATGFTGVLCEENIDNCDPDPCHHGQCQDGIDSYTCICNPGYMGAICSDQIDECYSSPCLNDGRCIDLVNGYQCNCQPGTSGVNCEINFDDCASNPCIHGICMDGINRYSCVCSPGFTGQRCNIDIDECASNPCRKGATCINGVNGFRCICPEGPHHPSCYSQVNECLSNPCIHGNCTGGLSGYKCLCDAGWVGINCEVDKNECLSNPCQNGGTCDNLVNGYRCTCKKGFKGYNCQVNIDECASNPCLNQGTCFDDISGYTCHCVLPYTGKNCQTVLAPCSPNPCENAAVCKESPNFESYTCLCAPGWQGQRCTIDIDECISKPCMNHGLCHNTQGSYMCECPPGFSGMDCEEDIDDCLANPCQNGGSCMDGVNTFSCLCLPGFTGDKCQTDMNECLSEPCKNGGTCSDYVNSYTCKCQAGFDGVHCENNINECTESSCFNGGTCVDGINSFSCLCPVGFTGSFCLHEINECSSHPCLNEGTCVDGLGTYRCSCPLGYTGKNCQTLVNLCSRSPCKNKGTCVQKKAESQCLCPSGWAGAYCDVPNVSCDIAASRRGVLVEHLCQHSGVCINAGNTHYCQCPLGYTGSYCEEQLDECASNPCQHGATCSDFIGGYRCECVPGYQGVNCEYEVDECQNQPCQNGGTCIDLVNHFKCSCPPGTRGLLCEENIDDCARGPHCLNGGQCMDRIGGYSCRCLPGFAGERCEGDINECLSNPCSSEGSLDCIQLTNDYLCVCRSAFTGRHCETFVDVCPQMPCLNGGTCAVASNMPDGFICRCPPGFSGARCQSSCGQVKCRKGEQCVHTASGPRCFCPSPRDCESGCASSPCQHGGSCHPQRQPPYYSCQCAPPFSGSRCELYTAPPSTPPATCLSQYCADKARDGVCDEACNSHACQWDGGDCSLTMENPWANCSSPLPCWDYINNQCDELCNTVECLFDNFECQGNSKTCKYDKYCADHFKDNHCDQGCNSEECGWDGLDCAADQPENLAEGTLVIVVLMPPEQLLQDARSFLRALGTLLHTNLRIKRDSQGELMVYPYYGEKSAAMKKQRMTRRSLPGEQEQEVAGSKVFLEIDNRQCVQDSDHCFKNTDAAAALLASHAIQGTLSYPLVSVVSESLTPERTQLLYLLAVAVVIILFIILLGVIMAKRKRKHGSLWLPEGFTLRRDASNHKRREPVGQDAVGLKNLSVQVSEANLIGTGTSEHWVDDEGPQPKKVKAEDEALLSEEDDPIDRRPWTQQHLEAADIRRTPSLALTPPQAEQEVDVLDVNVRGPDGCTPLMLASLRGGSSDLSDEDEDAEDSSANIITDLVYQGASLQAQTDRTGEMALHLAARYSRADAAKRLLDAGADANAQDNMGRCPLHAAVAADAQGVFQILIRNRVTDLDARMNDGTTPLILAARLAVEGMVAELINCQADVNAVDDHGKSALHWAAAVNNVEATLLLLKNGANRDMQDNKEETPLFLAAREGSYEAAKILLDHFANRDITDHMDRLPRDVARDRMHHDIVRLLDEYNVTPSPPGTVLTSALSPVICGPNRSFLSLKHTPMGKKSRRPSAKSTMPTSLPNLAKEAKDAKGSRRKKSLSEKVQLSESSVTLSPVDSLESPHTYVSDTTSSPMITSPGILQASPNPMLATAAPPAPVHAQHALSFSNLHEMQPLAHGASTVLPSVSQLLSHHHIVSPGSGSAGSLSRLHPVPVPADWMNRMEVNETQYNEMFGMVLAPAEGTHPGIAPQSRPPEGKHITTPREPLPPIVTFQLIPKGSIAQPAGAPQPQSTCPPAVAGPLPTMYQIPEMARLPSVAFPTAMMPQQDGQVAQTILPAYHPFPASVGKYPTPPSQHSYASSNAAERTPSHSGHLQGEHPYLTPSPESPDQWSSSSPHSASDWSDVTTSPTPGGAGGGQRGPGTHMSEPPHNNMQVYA
Torsin-1A-interacting protein 2 (Homo sapiens), sequence (Q8NFQ8 whole entry, looked up): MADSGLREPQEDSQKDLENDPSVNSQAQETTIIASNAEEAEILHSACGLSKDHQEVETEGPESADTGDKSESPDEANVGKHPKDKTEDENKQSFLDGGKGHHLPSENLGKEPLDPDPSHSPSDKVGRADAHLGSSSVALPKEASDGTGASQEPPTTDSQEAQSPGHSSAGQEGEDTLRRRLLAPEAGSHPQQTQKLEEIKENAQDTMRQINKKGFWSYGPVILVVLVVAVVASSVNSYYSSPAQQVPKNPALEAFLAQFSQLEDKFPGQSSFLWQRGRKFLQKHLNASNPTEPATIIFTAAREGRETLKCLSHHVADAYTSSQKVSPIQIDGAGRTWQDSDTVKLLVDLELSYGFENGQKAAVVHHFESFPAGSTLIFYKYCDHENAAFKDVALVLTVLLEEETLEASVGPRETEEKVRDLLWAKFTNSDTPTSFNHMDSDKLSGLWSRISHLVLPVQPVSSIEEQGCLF
Pro-neuregulin-1, membrane-bound isoform (Homo sapiens), sequence (Q02297 whole entry, looked up, the tested form may be a part, canonical isoform): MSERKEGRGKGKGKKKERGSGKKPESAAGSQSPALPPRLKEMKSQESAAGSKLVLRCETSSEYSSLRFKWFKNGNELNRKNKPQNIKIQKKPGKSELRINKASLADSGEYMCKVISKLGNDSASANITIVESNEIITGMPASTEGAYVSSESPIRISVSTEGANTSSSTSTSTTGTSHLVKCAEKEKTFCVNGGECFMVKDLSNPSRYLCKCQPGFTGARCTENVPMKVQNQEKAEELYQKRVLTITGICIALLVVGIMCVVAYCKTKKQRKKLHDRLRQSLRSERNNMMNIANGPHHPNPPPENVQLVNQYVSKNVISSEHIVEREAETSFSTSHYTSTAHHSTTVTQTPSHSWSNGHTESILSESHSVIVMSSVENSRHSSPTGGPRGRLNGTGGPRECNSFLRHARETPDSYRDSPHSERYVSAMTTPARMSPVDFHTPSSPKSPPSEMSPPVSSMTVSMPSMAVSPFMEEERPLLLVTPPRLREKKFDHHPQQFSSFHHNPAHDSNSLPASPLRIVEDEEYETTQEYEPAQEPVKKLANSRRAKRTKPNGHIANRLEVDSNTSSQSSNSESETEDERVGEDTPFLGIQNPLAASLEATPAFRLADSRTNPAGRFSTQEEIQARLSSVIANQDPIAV

Regarding `COc1ccc(C#Cc2ccc3c(c2)[C@]2(C(=O)N3)[C@H](C(=O)O)[C@H]3C(=O)O[C@H](c4ccccc4)[C@H](c4ccccc4)N3[C@@H]2c2ccc(OCCO)cc2)cc1`, the composite z-score is -0.397 in assay [1]; 0.959 in assay [2]; -0.0344 in assay [3]; 0.903 in assay [4]; 0.357 in assay [5]; 1.88 in [6]. The composite z-score came out at 0.976 in [7]; 0.794 in [9]; 0.122 in assay [10]; 1.55 in assay [11]; 2.37 in assay [15]; 0.054 in assay [17]. The composite z-score was 1 in assay [18], 1.1 in assay [19] and -0.0433 in assay [20]. Further, the z-score in assay [8] was -0.176 (inactive); in assay [12], 2.76 (inactive); in assay [13], -0.0666 (inactive); in assay [14], 1.08 (inactive); in [16], 2.26 (inactive).

Consider `COc1cccc(C[C@H]2C[C@@H](CO[Si](C(C)C)(C(C)C)C(C)C)N3C(=O)[C@]4(C(C)=O)O[C@]23[C@H]2C(=O)N(C)C(=O)[C@H]24)c1`, for which the composite z-score in assay [1] was -0.46; in [2], 0.395; in [3], -0.021; in [4], 0.407; in assay [5], 0.797; in assay [6], 0.143. For the same compound, the composite z-score is 0.996 in assay [7]; 0.421 in [9]; -0.0618 in [10]; 1.49 in [11]; 0.622 in [15]; -0.0942 in [17]. The figures for the composite z-score in assay [18], in assay [19] and in assay [20] were 1, 1.13 and -0.0175, respectively. Moreover, the z-score in [8] was 0.165 (inactive); in [12] it was 0.481 (inactive); in [13], 1.38 (inactive); in assay [14] it was 1.25 (inactive); in assay [16], -1.11 (inactive).

Turning to `O=C1O[C@H](c2ccccc2)[C@H](c2ccccc2)N2[C@H]1[C@@H](C(=O)N1CCN(c3ncccn3)CC1)[C@]1(C(=O)Nc3ccc(C#CCCO)cc31)[C@H]2c1ccccc1OCCO`, the composite z-score is -0.301 in assay [1]; 0.851 in [2]; 0.0002 in assay [3]; 0.931 in assay [4]; 1.33 in assay [5]; 1.64 in assay [6]. Besides, the composite z-score is 0.965 in assay [7]; 0.312 in [9]; 0.0219 in assay [10]; 1.54 in assay [11]; 2.79 in assay [15]; -0.166 in [17]. The composite z-score in assay [18] was 0.942; in assay [19], 1.06; in assay [20], -0.0014. For the same compound, the z-score is -0.363 (inactive) in assay [8]; 1.36 (inactive) in assay [12]; -1.62 (inactive) in assay [13]; 3.87 (inactive) in [14]; 0.797 (inactive) in assay [16].

For the compound `C[C@H]1NC(=O)C([C@@H](C)OCc2ccccc2)NC(=O)[C@@]23C(=O)N[C@@H](Cc4ccccc4)C2[C@H](C)[C@@]2(C)O[C@H]2C3/C=C/CC/C=C/CNC1=O` (stereo not given in full), the composite z-score in assay [1] was -0.0367; in assay [2], 0.245; in [3], 0.0304; in assay [4], 0.263; in [5], 0.258; in [6], -0.178. Besides, the composite z-score is -0.248 in assay [7]; 0.114 in assay [9]; 0.127 in assay [10]; -0.1 in assay [11]; -0.147 in assay [15]; -0.016 in assay [17]. Further, the values for the composite z-score in assay [18], in [19] and in [20] were 0.598, -0.0089 and 0.0143, respectively. The z-score in [8] was 0.428 (inactive); in assay [12], 0.607 (inactive); in assay [13], -0.657 (inactive); in assay [14], 0.261 (inactive); in assay [16] it was 2.13 (inactive).

With `COC(=O)c1ccc(OC)c(/C=C\CC(CCc2ccccc2)OC(C)=O)c1` (stereo not given), the composite z-score in [1] was -0.28; in assay [2], -0.115; in [3] it was -0.118; in [4], -0.672; in [5], -0.394; in assay [6] it was -0.289. Besides, the composite z-score in assay [7] is -0.288; in assay [9] it was -0.458; in assay [10], 0.101; in assay [11], -0.0961; in [15], 0.324; in [17] it was -0.154. The composite z-score was -0.358 in assay [18], -0.255 in assay [19] and -0.0899 in assay [20]. The z-score is -2.76 (inactive) in assay [8]; -0.714 (inactive) in [12]; -0.645 (inactive) in [13]; -0.21 (inactive) in assay [14]; -0.031 (inactive) in assay [16].
